Experimental data from the supplement of paper PMC6555819.

Assays:
Test in all cases: PBM binding z-score (relative to random genomic background probes); higher = stronger binding; sequences stand for … in GC…GCGATTGACAGCGTAGAATGAAGG
[1] = system: RARb homodimer (NR concentration 270 nM)
Outline: (§1)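 Random background probes are the reference for binding z-scores. These scores derive from regression-normalized fluorescence on custom Agilent 4×180K protein-binding microarrays incubated 1 h with ligand-free nuclear receptor dimers. Binding was detected with antibodies against each partner (one per run).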

[2] = system: RARg:RXRa (NR concentration 270 nM, RXRa partner concentration 90 nM)
Outline: as §1

[3] = system: RARg homodimer (NR concentration 270 nM)
Outline: as §1

[4] = system: RXRa DBDmut IVT, anti-RXR (DBD mutation: RXRa K156A/R161A, NR concentration 90 nM)
Outline: as §1

[5] = system: RXRa homodimer (NR concentration 180 nM)
Outline: as §1

[6] = system: THRa:RXRa (NR concentration 90 nM, RXRa partner concentration 90 nM)
Outline: as §1

[7] = system: THRa homodimer (NR concentration 90 nM)
Outline: as §1

[8] = system: VDR homodimer (NR concentration 270 nM)
Outline: as §1

Sequence: CCTATTAGTTGACCATAAGGGCAACCGCAGCTCG
- PBM binding z-score [1]: 2.18
- PBM binding z-score [2]: 1.05
- PBM binding z-score [3]: 1.07
- PBM binding z-score [4]: 0.58
- PBM binding z-score [5]: 0.711
- PBM binding z-score [6]: 1.83
- PBM binding z-score [7]: 1.49
- PBM binding z-score [8]: 0.923

Sequence: ACTAGTTGGGCAGCTGAGGTCACACACAATTCGG
- PBM binding z-score [1]: 3.83
- PBM binding z-score [2]: 3.56
- PBM binding z-score [3]: 3.17
- PBM binding z-score [4]: 1.21
- PBM binding z-score [5]: 3.56
- PBM binding z-score [6]: 4.63
- PBM binding z-score [7]: 4.73
- PBM binding z-score [8]: 2.9

Sequence: GCTTACGGGTAAAAGGTTATAGCATGAATAGAAT
- PBM binding z-score [1]: 1.59
- PBM binding z-score [2]: 2.68
- PBM binding z-score [3]: 1.35
- PBM binding z-score [4]: 0.423
- PBM binding z-score [5]: 3.38
- PBM binding z-score [6]: 1.64
- PBM binding z-score [7]: -0.0699
- PBM binding z-score [8]: 0.48

Sequence: ACAAGCAGGCCAAGGGTCACTCAAGATTAGTCCG
- PBM binding z-score [1]: 3.85
- PBM binding z-score [2]: 4.28
- PBM binding z-score [3]: 4.23
- PBM binding z-score [4]: 0.479
- PBM binding z-score [5]: 4.21
- PBM binding z-score [6]: 2.67
- PBM binding z-score [7]: 0.327
- PBM binding z-score [8]: 0.958

Sequence: GGAACGAGGGCATTCGAGTTGATCGCATGGCGAT
- PBM binding z-score [1]: 0.71
- PBM binding z-score [2]: 1.11
- PBM binding z-score [3]: 1.52
- PBM binding z-score [4]: 3.18
- PBM binding z-score [5]: 0.775
- PBM binding z-score [6]: 3.44
- PBM binding z-score [7]: -0.598
- PBM binding z-score [8]: 3.38

Sequence: ATATGTAGGTTAAGGATCATTCAGGTTGGTTCGC
- PBM binding z-score [1]: 0.849
- PBM binding z-score [2]: 0.99
- PBM binding z-score [3]: 0.991
- PBM binding z-score [4]: 0.797
- PBM binding z-score [5]: 1.42
- PBM binding z-score [6]: 1.42
- PBM binding z-score [7]: 0.728
- PBM binding z-score [8]: 1.16

Sequence: TCTGCTAGGTCAGTTGGTCAGCTAGCGAGCTGCC
- PBM binding z-score [1]: 2.51
- PBM binding z-score [2]: 2.7
- PBM binding z-score [3]: 3.71
- PBM binding z-score [4]: 0.477
- PBM binding z-score [5]: 0.644
- PBM binding z-score [6]: 1.18
- PBM binding z-score [7]: -0.284
- PBM binding z-score [8]: -0.49
